# Data published in PubChem BioAssay (NCATS).
# Results filed as inconclusive are left out. A number with no mark means an inactive call. Activity calls are given as the source filed them. Calls follow the shape of the dose curve; as a rule, active = well fitted cell-killing curve with a large enough effect; inconclusive = small, poorly fitted or top-dose-only effect, or effect the other way; inactive = flat fitted curve, though single readings scatter.
# System: CAOV3
# Experiment: Primary qHTS to identify gynecologic anti-cancer compounds using libraries of approved drugs and bioactive compounds (AID 1345084); also: nearly all actives have a fitted effect of over 55% in size
# Details: Gynecologic cancer cell panel viability, ATPlite luminescence, 48 h; series mostly up to 57.5 µM; activity change, negative = cytotoxicity: at the top concentration
# Outline: (§1)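 Five-point cytotoxicity, 48 h drug exposure at 37 C, 5% CO2, on cells seeded 16 h beforehand. ATP content read by ATPlite luminescence.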
# % is scaled to controls: 0 for no effect and ±100 for the full control effect; potency is read from the fitted curve at half-maximal effect.
Structure (SMILES),"activity change, negative = cytotoxicity [%]",Potency
CCOC(=O)C1(c2ccccc2)CCN(CCC(C#N)(c2ccccc2)c2ccccc2)CC1,-0.257,
Clc1ccc(CCC(Cn2ccnc2)Sc2c(Cl)cccc2Cl)cc1 (stereo not drawn),-27.3,
c1ccc(C2CC2)c(OCC2=NCCN2)c1,9.05,
N#CC(C#N)=Cc1ccc(O)c(O)c1,8.47,
CC[C@@H](CO)NC(=O)[C@@H]1C=C2c3cccc4[nH]cc(c34)C[C@H]2N(C)C1,-1.24,
COc1ccc2c(c1OC)CN1CCc3cc4c(cc3C1C2)OCO4 (stereo not drawn),-27.3,
CC(C)CC(N(C)C)C1(c2ccc(Cl)cc2)CCC1 (stereo not drawn),-18.7,
C[C@]12CCC(=O)C(O)=C1CC[C@@H]1[C@@H]2CC[C@]2(C)C(=O)CC[C@@H]12,3.24,
CC(=O)Nc1cc([As](=O)(O)O)ccc1O,13.2,
CCCC1CCCCN1 (stereo not drawn),12.7,
CNC(=O)c1ccc(N2C(=S)N(c3ccc(C#N)c(C(F)(F)F)c3)C(=O)C23CCC3)cc1F,17.8,
Cc1cc(SCc2sc(-c3ccc(C(F)(F)F)c(F)c3)nc2C)ccc1OCC(=O)O,17.2,
CC(C)=CCOc1c2occc2cc2ccc(=O)oc12,-0.764,
C[C@]12CC[C@H]3[C@@H](CCC4=CC(=O)CC[C@@H]43)[C@@H]1CC[C@@H]2OC(=O)CCc1ccccc1,5.48,
N[C@@H]1C[C@H]1c1ccccc1,1.55,
Oc1ccc(Cl)cc1Cc1ccccc1,,inactive
COc1ccc(Cc2nccc3cc(OC)c(OC)cc23)cc1OC,-2.81,
CCC(COC(=O)c1cc(OC)c(OC)c(OC)c1)(c1ccccc1)N(C)C (stereo not drawn),-6.56,
CC[N+]1(C)CCCC(OC(=O)C(O)(c2ccccc2)c2ccccc2)C1 (stereo not drawn),2.3,
Clc1cccc(N2CCNCC2)c1,8.23,
CN(C)CCc1ccc(O)cc1,-1.63,

# System: CASKI
# Experiment: as above
# Details: Gynecologic cancer cell panel viability, ATPlite luminescence, 48 h; series mostly up to 57.5 µM; activity change, negative = cytotoxicity: at the top concentration
# Outline: as §1
Structure (SMILES),"activity change, negative = cytotoxicity [%]",Potency
CN1C[C@H](CNC(=O)OCc2ccccc2)C[C@@H]2c3cccc4c3c(cn4C)C[C@H]21,-13.7,
COc1ccc(C(=O)c2c(C)n(CCN3CCOCC3)c3ccccc23)cc1,1.24,
CCOC(=O)C1(c2ccccc2)CCN(CCC(C#N)(c2ccccc2)c2ccccc2)CC1,-16.6,
Clc1ccc(CCC(Cn2ccnc2)Sc2c(Cl)cccc2Cl)cc1 (stereo not drawn),-22.9,
c1ccc(C2CC2)c(OCC2=NCCN2)c1,1.74,
N#CC(C#N)=Cc1ccc(O)c(O)c1,-19.6,
C=C1C[C@@H]2[C@H](CC[C@]3(C)C(=O)CC[C@@H]23)[C@@]2(C)C=CC(=O)C=C12,-12.6,
CC[C@@H](CO)NC(=O)[C@@H]1C=C2c3cccc4[nH]cc(c34)C[C@H]2N(C)C1,8.44,
C[C@]12CCC(=O)C(O)=C1CC[C@@H]1[C@@H]2CC[C@]2(C)C(=O)CC[C@@H]12,-1.5,
C=C(C)[C@H]1Cc2c(ccc3c2O[C@@H]2COc4cc(OC)c(OC)cc4[C@@H]2C3=O)O1,,1.26 µM (active)
CC(=O)Nc1cc([As](=O)(O)O)ccc1O,-0.45,
CCCC1CCCCN1 (stereo not drawn),6.45,
CNC(=O)c1ccc(N2C(=S)N(c3ccc(C#N)c(C(F)(F)F)c3)C(=O)C23CCC3)cc1F,-6.66,
Cc1cc(SCc2sc(-c3ccc(C(F)(F)F)c(F)c3)nc2C)ccc1OCC(=O)O,7.69,
CC(C)=CCOc1c2occc2cc2ccc(=O)oc12,-12.9,
C[C@]12CC[C@H]3[C@@H](CCC4=CC(=O)CC[C@@H]43)[C@@H]1CC[C@@H]2OC(=O)CCc1ccccc1,0.451,
CC1NCCOC1c1ccccc1 (stereo not drawn),4.78,
Oc1ccc(Cl)cc1Cc1ccccc1,,inactive
CCC(COC(=O)c1cc(OC)c(OC)c(OC)c1)(c1ccccc1)N(C)C (stereo not drawn),-29,
CC[N+]1(C)CCCC(OC(=O)C(O)(c2ccccc2)c2ccccc2)C1 (stereo not drawn),6.1,
Clc1cccc(N2CCNCC2)c1,-1.61,
CN(C)CCc1ccc(O)cc1,-4.48,

# System: Es-2
# Experiment: as above
# Details: Gynecologic cancer cell panel viability, ATPlite luminescence, 48 h; series mostly up to 57.5 µM; activity change, negative = cytotoxicity: at the top concentration
# Outline: as §1
Structure (SMILES),"activity change, negative = cytotoxicity",Potency
CN1C[C@H](CNC(=O)OCc2ccccc2)C[C@@H]2c3cccc4c3c(cn4C)C[C@H]21,-6.79%,
COc1ccc(C(=O)c2c(C)n(CCN3CCOCC3)c3ccccc23)cc1,7.79%,
Clc1ccc(CCC(Cn2ccnc2)Sc2c(Cl)cccc2Cl)cc1 (stereo not drawn),-20.3%,
c1ccc(C2CC2)c(OCC2=NCCN2)c1,-3.82%,
N#CC(C#N)=Cc1ccc(O)c(O)c1,5.46%,
CCC(=O)C(CC(C)N(C)C)(c1ccccc1)c1ccccc1 (stereo not drawn),-1.8% [at 116 µM],
CC[C@@H](CO)NC(=O)[C@@H]1C=C2c3cccc4[nH]cc(c34)C[C@H]2N(C)C1,-0.766%,
COc1ccc2c(c1OC)CN1CCc3cc4c(cc3C1C2)OCO4 (stereo not drawn),-9.64%,
CC(C)CC(N(C)C)C1(c2ccc(Cl)cc2)CCC1 (stereo not drawn),0.849%,
C[C@]12CCC(=O)C(O)=C1CC[C@@H]1[C@@H]2CC[C@]2(C)C(=O)CC[C@@H]12,10.8%,
CNC(=O)N1N=C(c2ccc(N)cc2)c2cc3c(cc2CC1C)OCO3 (stereo not drawn),-22.8%,
CC(=O)Nc1cc([As](=O)(O)O)ccc1O,-0.372%,
CCCC1CCCCN1 (stereo not drawn),-0.402%,
CNC(=O)c1ccc(N2C(=S)N(c3ccc(C#N)c(C(F)(F)F)c3)C(=O)C23CCC3)cc1F,4.62%,
Cc1cc(SCc2sc(-c3ccc(C(F)(F)F)c(F)c3)nc2C)ccc1OCC(=O)O,4.1%,
CC(C)=CCOc1c2occc2cc2ccc(=O)oc12,0.835%,
C[C@]12CC[C@H]3[C@@H](CCC4=CC(=O)CC[C@@H]43)[C@@H]1CC[C@@H]2OC(=O)CCc1ccccc1,-2.2%,
N[C@@H]1C[C@H]1c1ccccc1,8.64%,
O=c1[nH]c2ccccc2n1C1CCN(CCCC(c2ccc(F)cc2)c2ccc(F)cc2)CC1,-1.69%,
CC1NCCOC1c1ccccc1 (stereo not drawn),1.01%,
Oc1ccc(Cl)cc1Cc1ccccc1,,inactive
CCC(COC(=O)c1cc(OC)c(OC)c(OC)c1)(c1ccccc1)N(C)C (stereo not drawn),4.79%,
CC[N+]1(C)CCCC(OC(=O)C(O)(c2ccccc2)c2ccccc2)C1 (stereo not drawn),0.861%,
Clc1cccc(N2CCNCC2)c1,3.8%,
CN(C)CCc1ccc(O)cc1,-0.923%,
